# Reference: article PMC11006913
# Numbering of substitutions follows the chain as printed.
# What was measured:
# Assay in all cases: PBM; 200 nM protein, PBS
# Conditions in all cases: dsDNA, one strand shown
# [1] = molecular target: T1, VENTX (Homo sapiens, UniProt O95231 78-163, R121Q)
# T1 sequence: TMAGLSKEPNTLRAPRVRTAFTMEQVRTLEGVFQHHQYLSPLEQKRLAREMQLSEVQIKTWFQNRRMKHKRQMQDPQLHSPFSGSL
# [2] = molecular target: T2, VENTX (Homo sapiens, UniProt O95231 78-163)
# T2 sequence: T1 sequence with Q44R
# [3] = molecular target: T3, VENTX (Homo sapiens, UniProt O95231 78-163, Y115F)
# T3 sequence: T1 sequence with Y38F, Q44R
# [4] = molecular target: VAX1 (Homo sapiens, UniProt Q5SQQ9 86-172)
# [5] = molecular target: VAX1 (Homo sapiens, UniProt Q5SQQ9 86-172, T142I)
# [6] = molecular target: VAX1 (Homo sapiens, UniProt Q5SQQ9 86-172, K157R)
# [7] = molecular target: HOXB9 (Homo sapiens, UniProt P17482 171-250, T197M)
# [8] = molecular target: HOXC9 (Homo sapiens, UniProt P31274 178-260, K195R)
# [9] = molecular target: HOXA7 (Homo sapiens, UniProt P31268 116-202)
# [10] = molecular target: HOXC10 (Homo sapiens, UniProt Q9NYD6 254-340)
# [11] = molecular target: HOXB6 (Homo sapiens, UniProt P17509 132-218, K202E)
# [12] = molecular target: HOXC9 (Homo sapiens, UniProt P31274 178-260)
# [13] = molecular target: HOXC9 (Homo sapiens, UniProt P31274 178-260, R193K)
# [14] = molecular target: HOXC10 (Homo sapiens, UniProt Q9NYD6 254-340, K271E)
# [15] = molecular target: HOXC9 (Homo sapiens, UniProt P31274 178-260, R222W)
# [16] = molecular target: HOXA7 (Homo sapiens, UniProt P31268 116-202, W177C)
# [17] = molecular target: HOXB6 (Homo sapiens, UniProt P17509 132-218)
# [18] = molecular target: HOXB9 (Homo sapiens, UniProt P17482 171-250)
# [19] = molecular target: HOXD13 (Homo sapiens, UniProt P35453 263-343, T313R)
# [20] = molecular target: HOXD13 (Homo sapiens, UniProt P35453 263-343)
# [21] = molecular target: HOXD13 (Homo sapiens, UniProt P35453 263-343, T313A)
# [22] = molecular target: HOXB9 (Homo sapiens, UniProt P17482 171-250, R186Q)
# [23] = molecular target: HOXA4 (Homo sapiens, UniProt Q00056 201-287, W262F)
# [24] = molecular target: ALX4 (Homo sapiens, UniProt Q9H161 200-286, Q225E)
# Sequence of ALX4 (Q9H161 200-286 Q225E): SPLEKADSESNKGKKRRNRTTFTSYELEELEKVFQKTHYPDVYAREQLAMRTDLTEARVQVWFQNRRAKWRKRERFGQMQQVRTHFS
# Sequence of HOXB6 (Homo sapiens, UniProt P17509 132-218) (P17509 132-218): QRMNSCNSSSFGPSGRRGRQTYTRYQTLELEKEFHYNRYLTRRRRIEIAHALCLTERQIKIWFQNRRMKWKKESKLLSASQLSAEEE
# Sequence of HOXB6 (Homo sapiens, UniProt P17509 132-218, K202E) (P17509 132-218 K202E): as the sequence (P17509 132-218) above, with K71E counted along it
# Sequence of HOXC10 (Homo sapiens, UniProt Q9NYD6 254-340) (Q9NYD6 254-340): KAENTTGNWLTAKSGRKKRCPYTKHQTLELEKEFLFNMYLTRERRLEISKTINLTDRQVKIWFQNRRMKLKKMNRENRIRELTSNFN
# Sequence of VAX1 (Homo sapiens, UniProt Q5SQQ9 86-172, K157R) (Q5SQQ9 86-172 K157R): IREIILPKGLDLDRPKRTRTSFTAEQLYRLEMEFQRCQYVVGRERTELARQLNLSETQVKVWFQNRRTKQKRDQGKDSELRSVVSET
# Sequence of HOXA7 (Homo sapiens, UniProt P31268 116-202) (P31268 116-202): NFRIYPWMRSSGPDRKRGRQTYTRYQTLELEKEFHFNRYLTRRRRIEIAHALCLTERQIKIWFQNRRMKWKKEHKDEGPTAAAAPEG
# Sequence of VAX1 (Homo sapiens, UniProt Q5SQQ9 86-172) (Q5SQQ9 86-172): as the sequence (Q5SQQ9 86-172 K157R) above, with R72K counted along it
# Sequence of HOXC9 (Homo sapiens, UniProt P31274 178-260) (P31274 178-260): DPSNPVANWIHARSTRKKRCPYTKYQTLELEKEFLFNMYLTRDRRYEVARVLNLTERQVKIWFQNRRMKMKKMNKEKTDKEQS
# Sequence of HOXC9 (Homo sapiens, UniProt P31274 178-260, R222W) (P31274 178-260 R222W): as the sequence (P31274 178-260) above, with R45W counted along it
# Sequence of HOXC9 (Homo sapiens, UniProt P31274 178-260, K195R) (P31274 178-260 K195R): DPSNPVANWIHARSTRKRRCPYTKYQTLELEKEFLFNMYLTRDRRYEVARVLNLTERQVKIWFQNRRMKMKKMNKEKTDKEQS
# Sequence of HOXC10 (Homo sapiens, UniProt Q9NYD6 254-340, K271E) (Q9NYD6 254-340 K271E): as the sequence (Q9NYD6 254-340) above, with K18E counted along it
# Sequence of HOXA7 (Homo sapiens, UniProt P31268 116-202, W177C) (P31268 116-202 W177C): as the sequence (P31268 116-202) above, with W62C counted along it
# Sequence of HOXC9 (Homo sapiens, UniProt P31274 178-260, R193K) (P31274 178-260 R193K): as the sequence (P31274 178-260) above, with R16K counted along it
# Sequence of HOXB9 (Homo sapiens, UniProt P17482 171-250, T197M) (P17482 171-250 T197M): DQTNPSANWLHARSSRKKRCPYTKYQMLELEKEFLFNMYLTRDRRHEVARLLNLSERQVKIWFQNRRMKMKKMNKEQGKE
# Sequence of VAX1 (Homo sapiens, UniProt Q5SQQ9 86-172, T142I) (Q5SQQ9 86-172 T142I): as the sequence (Q5SQQ9 86-172 K157R) above, with T57I, R72K counted along it
# Sequence of HOXB9 (Homo sapiens, UniProt P17482 171-250, R186Q) (P17482 171-250 R186Q): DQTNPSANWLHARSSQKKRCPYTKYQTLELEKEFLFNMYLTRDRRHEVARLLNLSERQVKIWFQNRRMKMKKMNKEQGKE
# Sequence of HOXD13 (Homo sapiens, UniProt P35453 263-343, T313A) (P35453 263-343 T313A): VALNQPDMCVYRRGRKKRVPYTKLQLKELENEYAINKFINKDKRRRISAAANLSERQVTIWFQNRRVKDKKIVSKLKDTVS
# Sequence of HOXB9 (Homo sapiens, UniProt P17482 171-250) (P17482 171-250): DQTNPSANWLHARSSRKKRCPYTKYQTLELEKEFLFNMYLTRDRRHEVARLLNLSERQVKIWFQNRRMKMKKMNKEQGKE
# Sequence of HOXD13 (Homo sapiens, UniProt P35453 263-343, T313R) (P35453 263-343 T313R): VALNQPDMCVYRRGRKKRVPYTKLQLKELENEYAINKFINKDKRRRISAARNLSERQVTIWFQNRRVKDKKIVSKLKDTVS
# Sequence of HOXD13 (Homo sapiens, UniProt P35453 263-343) (P35453 263-343): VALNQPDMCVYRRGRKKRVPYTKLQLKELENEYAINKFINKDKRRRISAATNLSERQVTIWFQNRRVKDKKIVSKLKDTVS
# Sequence of HOXA4 (Q00056 201-287 W262F): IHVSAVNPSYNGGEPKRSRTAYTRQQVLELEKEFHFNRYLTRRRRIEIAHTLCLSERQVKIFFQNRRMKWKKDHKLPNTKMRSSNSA
sequence,measurement,setting,value
CGGGCGCA,binding signal,[1],"7.97 upbm affinity estimate (log intensity, higher = more binding, comparable within an allelic series)"
same,binding signal,[2],"7.92 upbm affinity estimate (log intensity, higher = more binding, comparable within an allelic series)"
same,binding signal,[3],"7.91 upbm affinity estimate (log intensity, higher = more binding, comparable within an allelic series)"
same,binding signal,[4],"6.81 upbm affinity estimate (log intensity, higher = more binding, comparable within an allelic series)"
same,binding signal,[5],"6.96 upbm affinity estimate (log intensity, higher = more binding, comparable within an allelic series)"
same,binding signal,[6],"6.94 upbm affinity estimate (log intensity, higher = more binding, comparable within an allelic series)"
TAATCGGA,binding signal,[1],"10.4 upbm affinity estimate (log intensity, higher = more binding, comparable within an allelic series)"
same,binding signal,[3],"10.6 upbm affinity estimate (log intensity, higher = more binding, comparable within an allelic series)"
CCCACGCA,binding signal,[1],"8.08 upbm affinity estimate (log intensity, higher = more binding, comparable within an allelic series)"
same,binding signal,[2],"7.93 upbm affinity estimate (log intensity, higher = more binding, comparable within an allelic series)"
same,binding signal,[3],"7.96 upbm affinity estimate (log intensity, higher = more binding, comparable within an allelic series)"
same,binding signal,[4],"7.08 upbm affinity estimate (log intensity, higher = more binding, comparable within an allelic series)"
same,binding signal,[5],"7.21 upbm affinity estimate (log intensity, higher = more binding, comparable within an allelic series)"
same,binding signal,[6],"7.04 upbm affinity estimate (log intensity, higher = more binding, comparable within an allelic series)"
ATTATTAC,binding signal,[7],"10 upbm affinity estimate (log intensity, higher = more binding, comparable within an allelic series)"
same,binding signal,[8],"12.5 upbm affinity estimate (log intensity, higher = more binding, comparable within an allelic series)"
same,binding signal,[9],"11.2 upbm affinity estimate (log intensity, higher = more binding, comparable within an allelic series)"
same,binding signal,[10],"12.1 upbm affinity estimate (log intensity, higher = more binding, comparable within an allelic series)"
same,binding signal,[11],"10 upbm affinity estimate (log intensity, higher = more binding, comparable within an allelic series)"
same,binding signal,[12],"12.6 upbm affinity estimate (log intensity, higher = more binding, comparable within an allelic series)"
same,binding signal,[13],"12.5 upbm affinity estimate (log intensity, higher = more binding, comparable within an allelic series)"
same,binding signal,[14],"11.6 upbm affinity estimate (log intensity, higher = more binding, comparable within an allelic series)"
same,binding signal,[15],"11 upbm affinity estimate (log intensity, higher = more binding, comparable within an allelic series)"
same,binding signal,[16],"8.99 upbm affinity estimate (log intensity, higher = more binding, comparable within an allelic series)"
same,binding signal,[17],"11.7 upbm affinity estimate (log intensity, higher = more binding, comparable within an allelic series)"
CCATTAAA,binding signal,[7],"10.1 upbm affinity estimate (log intensity, higher = more binding, comparable within an allelic series)"
same,binding signal,[8],"13 upbm affinity estimate (log intensity, higher = more binding, comparable within an allelic series)"
same,binding signal,[9],"11.5 upbm affinity estimate (log intensity, higher = more binding, comparable within an allelic series)"
same,binding signal,[10],"12.5 upbm affinity estimate (log intensity, higher = more binding, comparable within an allelic series)"
same,binding signal,[11],"9.87 upbm affinity estimate (log intensity, higher = more binding, comparable within an allelic series)"
same,binding signal,[18],"12.4 upbm affinity estimate (log intensity, higher = more binding, comparable within an allelic series)"
same,binding signal,[12],"13.1 upbm affinity estimate (log intensity, higher = more binding, comparable within an allelic series)"
same,binding signal,[19],"10.6 upbm affinity estimate (log intensity, higher = more binding, comparable within an allelic series)"
same,binding signal,[13],"13 upbm affinity estimate (log intensity, higher = more binding, comparable within an allelic series)"
same,binding signal,[20],"11.9 upbm affinity estimate (log intensity, higher = more binding, comparable within an allelic series)"
same,binding signal,[14],"12.2 upbm affinity estimate (log intensity, higher = more binding, comparable within an allelic series)"
same,binding signal,[4],"12.2 upbm affinity estimate (log intensity, higher = more binding, comparable within an allelic series)"
same,binding signal,[21],"11.6 upbm affinity estimate (log intensity, higher = more binding, comparable within an allelic series)"
same,binding signal,[22],"12.2 upbm affinity estimate (log intensity, higher = more binding, comparable within an allelic series)"
same,binding signal,[15],"11.1 upbm affinity estimate (log intensity, higher = more binding, comparable within an allelic series)"
same,binding signal,[5],"11.9 upbm affinity estimate (log intensity, higher = more binding, comparable within an allelic series)"
same,binding signal,[16],"8.59 upbm affinity estimate (log intensity, higher = more binding, comparable within an allelic series)"
same,binding signal,[23],"10.9 upbm affinity estimate (log intensity, higher = more binding, comparable within an allelic series)"
same,binding signal,[6],"11.8 upbm affinity estimate (log intensity, higher = more binding, comparable within an allelic series)"
same,binding signal,[17],"12 upbm affinity estimate (log intensity, higher = more binding, comparable within an allelic series)"
GCAATAAA,binding signal,[7],"10 upbm affinity estimate (log intensity, higher = more binding, comparable within an allelic series)"
same,binding signal,[8],"13.2 upbm affinity estimate (log intensity, higher = more binding, comparable within an allelic series)"
same,binding signal,[9],"11.2 upbm affinity estimate (log intensity, higher = more binding, comparable within an allelic series)"
same,binding signal,[10],"12.8 upbm affinity estimate (log intensity, higher = more binding, comparable within an allelic series)"
same,binding signal,[11],"9.94 upbm affinity estimate (log intensity, higher = more binding, comparable within an allelic series)"
same,binding signal,[24],"10.5 upbm affinity estimate (log intensity, higher = more binding, comparable within an allelic series)"
same,binding signal,[18],"12.6 upbm affinity estimate (log intensity, higher = more binding, comparable within an allelic series)"
same,binding signal,[12],"13.3 upbm affinity estimate (log intensity, higher = more binding, comparable within an allelic series)"
same,binding signal,[19],"11 upbm affinity estimate (log intensity, higher = more binding, comparable within an allelic series)"
same,binding signal,[13],"13.1 upbm affinity estimate (log intensity, higher = more binding, comparable within an allelic series)"
same,binding signal,[20],"12.3 upbm affinity estimate (log intensity, higher = more binding, comparable within an allelic series)"
same,binding signal,[14],"12.3 upbm affinity estimate (log intensity, higher = more binding, comparable within an allelic series)"
same,binding signal,[21],"12.1 upbm affinity estimate (log intensity, higher = more binding, comparable within an allelic series)"
same,binding signal,[22],"12.3 upbm affinity estimate (log intensity, higher = more binding, comparable within an allelic series)"
same,binding signal,[15],"11.4 upbm affinity estimate (log intensity, higher = more binding, comparable within an allelic series)"
same,binding signal,[16],"8.8 upbm affinity estimate (log intensity, higher = more binding, comparable within an allelic series)"
same,binding signal,[17],"11.7 upbm affinity estimate (log intensity, higher = more binding, comparable within an allelic series)"
GCGCGAAC,binding signal,[1],"8.01 upbm affinity estimate (log intensity, higher = more binding, comparable within an allelic series)"
same,binding signal,[2],"8 upbm affinity estimate (log intensity, higher = more binding, comparable within an allelic series)"
same,binding signal,[3],"8.06 upbm affinity estimate (log intensity, higher = more binding, comparable within an allelic series)"
same,binding signal,[4],"7.03 upbm affinity estimate (log intensity, higher = more binding, comparable within an allelic series)"
same,binding signal,[5],"7.1 upbm affinity estimate (log intensity, higher = more binding, comparable within an allelic series)"
same,binding signal,[6],"7.1 upbm affinity estimate (log intensity, higher = more binding, comparable within an allelic series)"
